PubChem BioAssay (EPA / NIEHS)
Records with an inconclusive call do not appear. Calls of active or inactive are those of the source. The calls were made as follows: active = hit-call score of the fitted dose curve at least 0.9, where 1 is the maximum; inconclusive = response in the unintended direction; inactive = score below 0.9.

molecular target: Oxysterols receptor LXR-beta (Homo sapiens) (UniProt P55055); assay: ATG_LXRb_TRANS: Attagene TRANS-FACTORIAL HepG2 Assay for human Liver X Receptor beta (LXRb) (AID 2282981); details: HepG2 Attagene TRANS GAL4-LXRb reporter, mRNA
Experimental: ATG_TRANS is a cell-based, multiplexed-readout assay that uses HepG2, a human liver cell line, with measurements taken at 24 hours after chemical dosing in a 24-well plate.ATG_LXRb_TRANS is one of 30 assay component(s) measured or calculated from the ATG_TRANS assay. It is designed to make measurements of mRNA induction, a form of inducible reporter, as detected with fluorescence intensity signals by Reverse transcription polymerase chain reaction (RT-PCR) and Capillary electrophoresis technology.Data from the assay component ATG_LXRb_TRANS was analyzed into 1 assay endpoint. This assay endpoint, ATG_LXRb_TRANS, was analyzed in the positive analysis fitting direction relative to DMSO as the negative control and baseline of activity. Using a type of inducible reporter, measures of mRNA for gain-of-signal activity can be used to understand the reporter gene at the transcription factor-level as they relate to the gene NR1H2. Furthermore, this assay endpoint can be referred to as a primary readout, because this assay has produced multiple assay endpoints where this one serves a reporter gene function. To generalize the intended target to other relatable targets, this assay endpoint is annotated to the nuclear receptor intended target family, where the subfamily is non-steroidal.
Human liver HepG2 cells are transiently transfected with multiple reporter transcription units (MRTUs) in 6-well plates using FuGene 6 reagent (Roche; 3 ml FuGene/1 mg DNA). The MRTU constructs are regulated by a cis-regulating element (promoter). […] A major difference between the CIS and TRANS system is that in CIS activities of endogenous TFs are measured, whereas the TRANS assay evaluates changes in activities of exogenous, chimeric NR-Gal4 proteins. […] At the end of 24 hour incubation, total RNA was isolated using TriZol reagent (Invitrogen). The isolated RNA is then reverse-transcribed using oligo(dT) primer and Mo-MLV reverse transcriptase (Invitrogen) with DNAse I (Ambion) treatment for 30 min. The one-tenth of the produced cDNA was amplified by PCR using Taq DNA polymerase (Invitrogen) and two reporter sequence-specific primers. The PCR products were fluorescently labeled by primer extension with 6-arboxyfluorescein (6-FAM) 5'-labeled reporter sequence-specific primer (2 min at 95 C, 20 s at 68 C and 10 min at 72 C) and these products were digested with 5U of HpaI (New England Biolabs) for 2h at 37 C. The fragments were purified using Qiaquick PCR columns (Qiagen), analyzed on an ABI 3130xL genetic analyzer (Applied Biosystems) with peak positions identified by using a set of X-rhodamine (ROX)-labeled MapMarker1000 molecular weight standards (BioVentures). The raw capillary electrophoresis data was processed using Attagraph software (Attagene).

Oxysterols receptor LXR-beta (Homo sapiens), sequence (P55055 whole entry, looked up, the tested form may be a part): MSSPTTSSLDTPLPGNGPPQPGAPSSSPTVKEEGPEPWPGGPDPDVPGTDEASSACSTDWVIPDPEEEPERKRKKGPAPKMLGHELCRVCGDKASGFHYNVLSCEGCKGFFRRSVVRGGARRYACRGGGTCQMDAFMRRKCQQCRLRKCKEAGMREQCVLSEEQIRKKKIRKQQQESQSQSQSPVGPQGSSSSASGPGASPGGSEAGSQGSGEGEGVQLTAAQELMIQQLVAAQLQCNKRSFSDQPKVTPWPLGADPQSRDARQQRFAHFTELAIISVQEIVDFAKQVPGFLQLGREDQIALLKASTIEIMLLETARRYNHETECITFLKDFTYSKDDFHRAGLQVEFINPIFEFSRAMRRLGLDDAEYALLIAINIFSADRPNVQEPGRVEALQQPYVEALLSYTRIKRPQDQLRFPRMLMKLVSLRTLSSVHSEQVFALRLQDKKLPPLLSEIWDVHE

SMILES	outcome	AC50
COC(=O)c1ccccc1S(=O)(=O)NC(=O)N(C)c1nc(C)nc(OC)n1	inactive	–
CCS(=O)(=O)c1cccnc1S(=O)(=O)NC(=O)Nc1nc(OC)cc(OC)n1	inactive	–
CC(C)OC(=O)Nc1cccc(Cl)c1	inactive	–
CCC(C)(NC(=O)c1cc(Cl)c(C)c(Cl)c1)C(=O)CCl (stereo not given)	inactive	–
COc1nn(CSP(=S)(OC)OC)c(=O)s1	inactive	–
[2H]C1([2H])[n+]2ccccc2-c2cccc[n+]2C1([2H])[2H]	inactive	–
O=[N+]([O-])c1c(Cl)c(Cl)c(Cl)c(Cl)c1Cl	inactive	–
Oc1ccc(Cl)cc1Cc1ccccc1	inactive	–
OCCOc1ccccc1	inactive	–
COc1cc(OC)nc(NC(=O)NS(=O)(=O)c2cc(NC=O)ccc2C(=O)N(C)C)n1	inactive	–
Clc1ccccc1-c1nnc(-c2ccccc2Cl)nn1	inactive	–
CCOc1nc(NC)nc(NC(=O)NS(=O)(=O)c2ccccc2C(=O)OC)n1	inactive	–
CC1(c2ccc(Oc3ccccc3)cc2)OC(=O)N(Nc2ccccc2)C1=O (stereo not given)	inactive	–
O=S(=O)(O)C(F)(F)C(F)(F)C(F)(F)C(F)(F)C(F)(F)C(F)(F)C(F)(F)C(F)(F)F	inactive	–
CCC(C)(C)C(=O)OC1=C(c2ccc(Cl)cc2Cl)C(=O)OC12CCCCC2	inactive	–
CC(C)(C)C(O)/C(=C\c1ccc(Cl)cc1Cl)n1cncn1 (stereo not given)	inactive	–
CCCN(CCC)c1c([N+](=O)[O-])cc(C(F)(F)F)cc1[N+](=O)[O-]	inactive	–
C[C@H]1[C@H](c2ccc(Cl)cc2)SC(=O)N1C(=O)NC1CCCCC1	inactive	–
O=S1OCC2C(CO1)C1(Cl)C(Cl)=C(Cl)C2(Cl)C1(Cl)Cl (stereo not given)	inactive	–

SMILES	outcome	AC50
CNC(=O)CSP(=S)(OC)OC	inactive	–
COC(=O)c1ccccc1S(=O)(=O)NC(=O)Nc1nc(C)nc(OC)n1	inactive	–
CCCN(CCOc1c(Cl)cc(Cl)cc1Cl)C(=O)n1ccnc1	inactive	–
O=C1c2ccccc2C(=O)N1SC(Cl)(Cl)Cl	inactive	–
COP(=O)(OC)OC=C(Cl)Cl	inactive	–
CCN(CC)C(=O)SCc1ccc(Cl)cc1	inactive	–
O=C(O)CCCOc1ccc(Cl)cc1Cl	inactive	–
O=[N+]([O-])/N=C1\NCCN1Cc1ccc(Cl)nc1	inactive	–
CC(C)(C)C(O)C(Oc1ccc(Cl)cc1)n1cncn1 (stereo not given)	inactive	–
CNC(=O)Oc1cccc(N=CN(C)C)c1	inactive	–
O=C(Nc1ccccc1)Nc1cnns1	inactive	–
Cc1[nH]c(=O)n(C(C)(C)C)c(=O)c1Cl	inactive	–
CN1CSC(=S)N(C)C1	inactive	–
COP(=S)(OC)Oc1ccc(SC)c(C)c1	–	39.3 µM (active)
CC1(C)C(C=C(Cl)Cl)C1C(=O)OC(C#N)c1ccc(F)c(Oc2ccccc2)c1 (stereo not given)	inactive	–
CC(C)N(C(=O)COc1nnc(C(F)(F)F)s1)c1ccc(F)cc1	inactive	–
ClC1C(Cl)C(Cl)C(Cl)C(Cl)C1Cl (stereo not given)	inactive	–
O=C(NC(=O)c1c(F)cccc1F)Nc1ccc(OC(F)(F)C(F)OC(F)(F)F)c(Cl)c1 (stereo not given)	inactive	–
CCOC1Oc2ccc(OS(C)(=O)=O)cc2C1(C)C (stereo not given)	inactive	–
COP(=S)(OC)Oc1ccc([N+](=O)[O-])cc1	inactive	–
